Results reported in the supplement of paper PMC3334620.
Over roughly 33,000 sequences, “E-score (-0.5 to 0.5)” has its median near -0.011; the highest 2% begin near 0.28. What follows is part of a selection rich in the highest values, with near analogues and random picks from the rest.

Target: T1, Gcr1 (UniProt P07261)
T1 sequence: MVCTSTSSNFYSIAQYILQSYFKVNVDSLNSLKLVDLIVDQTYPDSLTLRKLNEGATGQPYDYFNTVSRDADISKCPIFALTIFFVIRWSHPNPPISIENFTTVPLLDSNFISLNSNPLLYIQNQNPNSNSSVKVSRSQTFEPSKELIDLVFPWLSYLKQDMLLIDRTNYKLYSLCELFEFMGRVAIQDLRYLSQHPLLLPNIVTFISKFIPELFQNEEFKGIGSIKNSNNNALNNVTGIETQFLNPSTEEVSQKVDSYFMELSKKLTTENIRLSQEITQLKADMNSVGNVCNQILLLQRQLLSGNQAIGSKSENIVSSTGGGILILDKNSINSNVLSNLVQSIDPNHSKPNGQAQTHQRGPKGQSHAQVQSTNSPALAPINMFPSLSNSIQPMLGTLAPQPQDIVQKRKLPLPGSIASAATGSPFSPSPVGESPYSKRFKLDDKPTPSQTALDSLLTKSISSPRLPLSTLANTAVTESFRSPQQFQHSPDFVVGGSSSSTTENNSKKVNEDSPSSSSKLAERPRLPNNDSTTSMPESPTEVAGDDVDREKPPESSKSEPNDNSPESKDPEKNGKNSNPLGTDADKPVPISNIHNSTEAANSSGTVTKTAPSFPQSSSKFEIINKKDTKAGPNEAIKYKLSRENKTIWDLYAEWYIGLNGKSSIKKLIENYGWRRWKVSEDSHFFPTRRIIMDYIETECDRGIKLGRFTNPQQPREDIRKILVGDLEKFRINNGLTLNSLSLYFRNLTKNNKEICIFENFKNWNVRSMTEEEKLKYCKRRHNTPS
Experiment: PBM E-score (8-mer binding enrichment) (E-score (-0.5 to 0.5)); higher = stronger / more preferred TF binding
Conditions: protein concentration: 100 nM; construct: GST-full length
Method: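 Universal 'all 10-mer' protein binding microarrays (Agilent AMADID 015681) probed with GST-tagged S. cerevisiae TFs (full-length or DBD) made by in vitro transcription/translation (PURExpress), about 100-200 nM. Bound TF was detected with fluorescent anti-GST. Each ungapped 8-mer (which stands for itself and its reverse complement) is scored by the PBM enrichment score (E-score), a modified Wilcoxon-Mann-Whitney statistic from -0.5 to +0.5, computed with the Universal PBM Analysis Suite. Scale: above 0.35 generally sequence-specific binding.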

Sequence	PBM E-score
GGAAGCTA	0.457
ACTCAACA	0.122
GCTTCTGA	0.0646
ACAGGAAC	0.144
ACGCCATG	-0.0676
AAAGACTC	-0.195
CTGGTGCC	0.352
CCGGAACC	0.325
TCCTAGAA	0.174
GAAGAAGA	0.183
AAAAGAGC	-0.0507
CAATGGCA	-0.159
GGTGGAAC	0.0244
ATTGGGGC	0.124
CAGGATCG	0.154
AGCTGCAT	-0.077
AGCAGCTC	0.16
GTTTACCA	-0.022
AGTGGCTG	0.312
GGGGTCCA	0.0846
AGCTGCCT	0.32
ACATCCTA	0.166
ACAAGACC	-0.0386
CCGGTTGA	0.0186
ACCTGAGA	-0.038
GCTGATCC	-0.0746

Sequence	PBM E-score
CAGCCCTC	-0.0883
ACTGCCAC	0.101
ATTAGTGC	-0.00168
AGAAGCAC	0.126
ACTATAGA	0.0257
GCCGGCTA	-0.145
AGGCGCAG	0.157
GGAGCCCA	0.349
AAGACGCG	0.278
CGAGACGC	0.131
CCTCCTGC	-0.0964
TATGCCCA	-0.14
GCCCAAAC	0.111
AGGCGTCC	0.387
ACCCGCCC	-0.135
CGGAATCA	0.0684
TCCTGGAA	0.162
AGGGGAAA	0.0362
GCAACCAA	0.302
ATTTTAGC	0.0912
AACAGGAC	0.162
GCAGCTGA	0.336
GGAAGTTA	0.339
AGGCCGCC	0.292
ACGGAAGT	-0.0172
CCCGAATA	0.334

Sequence	PBM E-score
ACTAACCA	0.117
GTGCTACA	-0.119
CGACGCCG	0.349
TACCGGAA	0.341
CCGTTGAC	-0.121
GCTGGACA	-0.0923
CCGCTTCC	0.346
AATGGAAT	0.301
AGCTTCCA	0.458
AATACTGG	0.369
GCATCAAC	0.15
GTTTGGAA	0.202
AATGAGTA	0.143
GACTGGCA	-0.0492
TACAGGAA	0.394
CTCGCGCC	-0.166
TCAGCTGA	-0.106
TATGAAGA	0.0942
AGCCAAGC	-0.0873
AGTTGCAA	-0.105
CGGGCTTA	0.00411
AAAACCGT	0.0768
AACGCTGA	-0.0701
CTGGTTGA	-0.09
CCGGAAGA	0.043
AGTGGTGA	0.0333

Sequence	PBM E-score
ACTCCTTA	0.0309
CCCAGAAG	0.233
AGCTTCAG	-0.19
CCCCAGAG	-0.0817
GGCTTTCA	-0.109
AGAGGATC	0.024
GGACACTA	0.0929
AGTAGCAC	0.287
AGCTTCCC	0.378
GGATCCAC	0.302
ACCACTAA	0.285
AATGGCGC	0.253
AGGCACCC	0.284
CACGCCTC	-0.0746
CTTTGAGC	-0.149
AAGAATCA	0.142
CCCCACAA	0.305
AGTTGAAT	-0.0577
CCGCTTCA	-0.0817
CTCCGCAA	0.0291
ATGGGGTA	-0.128
ACTGCTAA	-0.0287
CCACTAGG	0.287
ATTTGTCC	-0.109
ACGAAGCT	0.399
AACCAGAA	0.281

Sequence	PBM E-score
CGGGCATA	-0.232
GAAAGAGA	-0.038
CGGGCACA	-0.0928
AGCTTCTG	0.245
ATGATACG	0.107
ATACTAGA	0.0992
CGAGGGGC	0.0171
CAATCTGG	-0.0284
AATGTGAT	-0.0732
AACAGGAT	0.318
AGCAGCCC	0.2
CCAGATTA	0.233
CCTTGATA	-0.0119
ATTCCTGC	0.048
CATTGAAG	-0.12
GCAGGAAC	-0.0184
TATTCCAA	0.224
GGACTGGA	-0.0243
ATAGTGGG	0.308
CGCGAACA	-0.00841
GGATGCCA	0.454
GAACCCGA	0.195
CAGCTGTC	-0.0336
GTTTATAA	0.129
AATGGGAA	0.132
ATACGCAT	0.23

Sequence	PBM E-score
ATGCGCCC	0.0661
AGATTGTA	-0.193
CTAGTGGC	0.106
CAATAGCG	0.025
CAAATGGG	-0.0381
GAACCCAA	0.167
CGCTGCCA	0.185
AGATTCCC	0.265
GCAGGTAA	0.0517
CAAGCCGC	-0.00721
AAGCTTCA	-0.0647
GCCGCCAA	0.125
AGATCCAA	0.186
GCCGGAAC	0.247
GGGATAAC	0.0951
CAAGAGAA	0.0254
CCTAAATC	0.306
ATCACTCC	-0.0513
CTAAACGC	0.0998
GTACAAAA	-0.0647
ACACGCCT	-0.087
CTCCAAGA	0.0262
TATTGGGA	-0.02
CGTCTCCA	0.284
CCGCGCAG	-0.219
CGGCACCA	0.245

Sequence	PBM E-score
AAAAAGCT	-0.183
ACCAGCTC	-0.149
CGCTTCCG	0.291
GATTCCAA	0.416
AAGCAGAT	-0.03
GCGCTGCC	0.0863
ACGGCGTC	0.243
GACTTCAA	-0.0566
GCCACTAA	0.366
AGGTAGCC	0.238
GACACCTA	0.0961
AGCGAGCA	-0.108
ACTGTCTC	-0.0499
GGGCTCAC	-0.096
GATTCCCA	0.334
ACTTGCAC	-0.126
ACATCCAC	0.133
ACAGGAAA	0.125
CAACTTCG	0.107
ATTAGACA	0.0379
GTTAAATA	0.0652
